The record followed here is PubChem BioAssay (EPA / NIEHS).

Several values for one entry are separate records, joined by “and”; a condition that tells them apart may be missing. Equal entries are not always repeated. Inconclusive results are not listed. The source holds several records for some structures; these can differ, active in one and inactive in another. Activity calls are given as the source filed them. The calls were made as follows: active = hit-call score of the fitted dose curve at least 0.9, where 1 is the maximum; inconclusive = response in the unintended direction; inactive = score below 0.9.

Assay [1] can be described thus: ATG_XTT_Cytotoxicity: Cytotoxicity Assessment in the Attagene TRANS-FACTORIAL HepG2 Assay (AID 2283584). In outline:
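HepG2 cells transiently transfected with GAL4-UAS multiple reporter units, dosed 24 h; cytotoxicity read by XTT as loss of signal versus DMSO baseline.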

A short description of assay [2]: TOX21_p53_BLA_p2_viability: Viability Assessment in the Tox21 HCT-116 p53 Agonism Beta-lactamase Assay, Phase 2 (AID 2283591).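 Also: compound exposure lasted 16 h at 37 °C; actives lower the ATP signal meaning cytotoxicity.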 A digest of the protocol:
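HCT116 p53-bla cells, 4000/well, dosed after 5 h plating (217-fold dilution of DMSO stocks) and incubated 16 h at 37C. Viability taken as cellular ATP by CellTiter-Glo luminescence after 30 min RT; signal loss marks cytotoxicity.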

A short description of assay [3]: TOX21_p53_BLA_p3_viability: Viability Assessment in the Tox21 HCT-116 p53 Agonism Beta-lactamase Assay, Phase 3 (AID 2283593).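 Also: cells exposed to compound for 16 h before reading.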 In outline:
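HCT116 cells, 4000/well, dosed 5 h after plating by pin transfer (217-fold dilution from DMSO stock) and incubated 16 h at 37C, 5% CO2. Viability read as ATP luminescence with CellTiter-Glo after 30 min at room temperature.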

In assay [4] the target is Cellular tumor antigen p53 (Homo sapiens) (UniProt P04637). Kind of assay: TOX21_p53_BLA_p3_ratio: Tox21 HCT-116 p53 Agonism Beta-lactamase Assay, Ratio, Phase 3 (AID 2283596). In outline: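 HCT116 p53-bla cells (4000/well) given compound in DMSO (217-fold dilution) after 5 h, incubated 16 h at 37C. CCF4-AM substrate 2 h at room temperature; 460/530 nm emission ratio, gain fitted against DMSO.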
Sequence of Cellular tumor antigen p53 (Homo sapiens) (P04637 whole entry, looked up): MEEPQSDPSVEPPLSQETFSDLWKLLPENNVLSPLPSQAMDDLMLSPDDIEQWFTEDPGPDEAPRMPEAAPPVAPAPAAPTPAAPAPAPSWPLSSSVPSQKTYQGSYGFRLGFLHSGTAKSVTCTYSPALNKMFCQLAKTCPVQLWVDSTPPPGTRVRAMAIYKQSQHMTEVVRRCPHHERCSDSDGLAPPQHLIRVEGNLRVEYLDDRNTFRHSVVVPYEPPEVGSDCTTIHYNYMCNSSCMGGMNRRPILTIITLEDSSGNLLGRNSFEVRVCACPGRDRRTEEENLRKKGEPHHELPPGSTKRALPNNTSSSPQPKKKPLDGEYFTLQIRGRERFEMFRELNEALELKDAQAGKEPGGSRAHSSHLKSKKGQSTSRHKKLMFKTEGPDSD

Assay [5] has the same target. The assay can be described thus: TOX21_p53_BLA_p5_ratio: Tox21 HCT-116 p53 Agonism Beta-lactamase Assay, Ratio, Phase 5 (AID 2283599). In outline: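 HCT-116 p53-bla cells (4000/well) plated 5 h, dosed with compound (217-fold DMSO dilution) for 16 h at 37 C; CCF4-AM substrate 2 h at room temperature. Activity is the 460/530 nm emission ratio (405 nm excitation), fitted in gain-of-signal direction versus DMSO.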

For assay [6] the target is unchanged. The assay can be described thus: TOX21_p53_BLA_p4_ratio: Tox21 HCT-116 p53 Agonism Beta-lactamase Assay, Ratio, Phase 4 (AID 2283601). In outline: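 HCT-116 p53 beta-lactamase reporter cells (4000/well) preincubated 5 h, then compound (217-fold dilution of DMSO stock) for 16 h at 37C. CCF4-AM substrate added 2 h at room temperature; 460/530 nm emission ratio fitted upward versus DMSO.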

For assay [7] the target is unchanged. Kind of assay: TOX21_p53_BLA_p2_ratio: Tox21 HCT-116 p53 Agonism Beta-lactamase Assay, Ratio, Phase 2 (AID 2283592). A digest of the protocol: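 HCT-116 cells with p53-responsive beta-lactamase reporter, 4000 cells/well, preincubated 5 h, then compound in DMSO (217-fold dilution) for 16 h at 37C. CCF4-AM substrate 2 h at room temperature; 460/530 nm emission ratio fitted upward versus DMSO.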

Assay [8] is described as follows: TOX21_p53_BLA_p5_viability: Viability Assessment in the Tox21 HCT-116 p53 Agonism Beta-lactamase Assay, Phase 5 (AID 2283600). A digest of the protocol:
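HCT-116 p53 beta-lactamase reporter cells, 4000/well, were exposed to compound (pin transfer, 217-fold dilution) for 16 hours at 37C. Cellular ATP was read by CellTiter-Glo luminescence after 30 min at room temperature.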

The nature of assay [9]: TOX21_p53_BLA_p4_viability: Viability Assessment in the Tox21 HCT-116 p53 Agonism Beta-lactamase Assay, Phase 4 (AID 2283597).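 Also: hits lower the luminescence signal meaning cytotoxicity.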 A digest of the protocol: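 HCT-116 p53-bla cells, 4000/well, dosed after 5 h attachment and incubated 16 h at 37 °C, 5% CO2. Viability from CellTiter-Glo ATP luminescence after 30 min at room temperature, taken after the beta-lactamase read; loss of signal indicates cytotoxicity.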

For the compound `CC(=O)Oc1ccc(C(C)=O)cc1`, the call in [1], in assay [2], in [3], in assay [4], in assay [5] and in assay [6] was inactive.
Consider `CCC(=O)Oc1ccc(/C(CC)=C(\CC)c2ccc(OC(=O)CC)cc2)cc1`, for which the compound was called inactive in assay [1], in assay [8] and in assay [6]. Moreover, the half-maximal activity concentration (AC50) in assay [7] was 6.81 µM (active); in assay [4], 16.4 µM (active); in assay [5], 5.08 µM (active).
As to `CCOC(=O)CC(C(C)=O)C(C)=O`, the call in [1], in [2], in [3] and in assay [5] was inactive.
As to `OCCN(CCO)c1ccccc1`, the call in assay [1], in assay [2], in assay [3], in assay [5] and in [8] was inactive.
Turning to `CCOCC(=O)O`, the compound was called inactive in assay [1], in assay [2], in assay [4], in [9], in assay [5] and in assay [8].
As to `NC(=O)OCC(COC(N)=O)c1ccccc1`, the compound was called inactive in assay [1], in [7], in [3], in assay [4], in assay [5] and in [8]. Moreover, the outcome in assay [6] was inactive.
As to `N#CCc1ccc(Cl)cc1Cl`, the call in assay [1], in [2], in assay [9], in assay [5] and in assay [6] was inactive.
With `C=C[Si](OC(C)=O)(OC(C)=O)OC(C)=O`, the compound was called inactive in [1], in [7], in assay [3], in [4], in assay [5] and in assay [8]. In [6], the result was inactive.
In the case of `[Cl][Nd]([Cl])[Cl]`, the outcome in assay [1], in assay [2], in assay [3], in assay [9] and in assay [5] was inactive.
In the case of `FC(F)(F)C(=NOCC1OCCO1)c1ccc(Cl)cc1`, the outcome in assay [1], in assay [2], in assay [4], in assay [9], in assay [8] and in [6] was inactive.
As to `CCCCCCCCCCCCCCCCCC#N`, the call in [1], in assay [7], in [4], in [9] and in [5] was inactive.
As for `CCc1ccc2c(c1)C(=O)c1ccccc1C2=O`, the call in assay [1], in assay [2], in assay [3] and in assay [8] was inactive.
As for `CC1(C)S[C@@H]2[C@H](NC(=O)COc3ccccc3)C(=O)N2[C@H]1C(=O)O`, the call in assay [1], in [7], in assay [4], in assay [9], in assay [5] and in assay [6] was inactive.
Consider `CCO[Si](CCCN=C=O)(OCC)OCC`, for which the result in assay [1], in assay [7] and in assay [4] was inactive.
Take `N[C@H]1C(O)O[C@H](CO)[C@H](O)[C@@H]1O` (some centres undefined): the result in [1], in [2], in assay [3], in assay [4], in [9] and in assay [5] was inactive. In addition, the result in [8] and in assay [6] was inactive.
For the compound `Cc1cccc(N(C)C(=S)Oc2ccc3ccccc3c2)c1`, the compound was called inactive in [2], in assay [7], in assay [3], in [4], in assay [9] and in [5]. In addition, the compound was classed as inactive in assay [8] and in [6].
As to `CCOC(=O)c1ccccc1C(=C1C=C(Br)C(=O)C(Br)=C1)c1cc(Br)c(O)c(Br)c1`, the compound was called inactive in assay [1]. Besides, the AC50 is 10.2 µM (active) in assay [7], 9.49 µM (active) in assay [9], 15.2 µM (active) in assay [5] and 8.23 µM (active) in assay [6].
Regarding `NNC(=O)c1cccc(C(=O)NN)c1`, the call in assay [1], in assay [7], in assay [9], in assay [5] and in assay [6] was inactive.
`OCCNCc1ccccc1`: the call in assay [1], in [3], in assay [4], in [9], in assay [5] and in assay [8] was inactive.
In the case of `O=P(O)(O)Oc1ccccc1`, the result in assay [1], in assay [4], in [9], in assay [5] and in assay [8] was inactive.
Regarding `Nc1ncn([C@@H]2O[C@H](CO)[C@@H](O)[C@H]2O)c(=O)n1`, the compound was called inactive in assay [2], in assay [7] and in assay [8]. For the same compound, the AC50 in assay [7] is 1.06 µM (active); in assay [9], 1.15 µM (active) and 514 nM (active); in assay [5], 3.88 µM (active) and 6.69 µM (active); in assay [6], 13.6 µM (active) and 6.66 µM (active).
Consider `[Cl][In]([Cl])[Cl]`, for which the outcome in assay [2], in [7], in assay [4], in assay [9], in assay [5] and in [8] was inactive. For the same compound, the result in [6] was inactive.
`C=CC(C)(CCC=C(C)C)OC(=O)C(C)C` (centres undefined): the compound was called inactive in assay [1], in assay [7], in assay [5] and in assay [6].
As for `CCCCCCCCCCCSCC(=O)O`, the AC50 is 62 µM (active) in assay [2]; 83.3 µM (active) in [7]; 84 µM (active) in assay [9]; 83.5 µM (active) in assay [5]; 74 µM (active) in assay [8]; 86.7 µM (active) in assay [6]. Further, the call in assay [3] and in [4] was inactive.
Take `CC(=O)Oc1ccc(C)cc1`: the compound was classed as inactive in assay [2], in [7], in assay [3], in [4], in assay [5] and in assay [6].
On to `O=C1CCCCCCCCCCC(=O)OCCO1`, for which the call in [1], in [7], in assay [5] and in assay [6] was inactive.
On to `C=CC(=O)OCCOC(=O)C=C`, for which the result in assay [2], in [7], in assay [3], in assay [4], in assay [5] and in assay [6] was inactive.

By AC50 is commonly meant the concentration giving half of the maximal activity seen.
